Laboratory results as given in publication PMC7862700, “An all-to-all approach to the identification of sequence-specific readers for epigenetic DNA modifications on cytosine”.

How the values were obtained:
Test in all cases: DAPPL (digital affinity profiling via proximity ligation, sequencing); 10 mM Tris-HCl pH 7.5, 50 mM NaCl, 1 mM DTT, 4% glycerol, room temperature, 30 min; GST-TFs on glutathione beads, 16-mer random dsDNA library, 0.1% formaldehyde crosslink after washing; high values mean tight binding
FLI1 = target: T1, FLI1 (Homo sapiens, UniProt Q01543 1-452); conditions: protein: recombinant; tags: N-terminal GST; dsDNA, one strand shown
T1 sequence: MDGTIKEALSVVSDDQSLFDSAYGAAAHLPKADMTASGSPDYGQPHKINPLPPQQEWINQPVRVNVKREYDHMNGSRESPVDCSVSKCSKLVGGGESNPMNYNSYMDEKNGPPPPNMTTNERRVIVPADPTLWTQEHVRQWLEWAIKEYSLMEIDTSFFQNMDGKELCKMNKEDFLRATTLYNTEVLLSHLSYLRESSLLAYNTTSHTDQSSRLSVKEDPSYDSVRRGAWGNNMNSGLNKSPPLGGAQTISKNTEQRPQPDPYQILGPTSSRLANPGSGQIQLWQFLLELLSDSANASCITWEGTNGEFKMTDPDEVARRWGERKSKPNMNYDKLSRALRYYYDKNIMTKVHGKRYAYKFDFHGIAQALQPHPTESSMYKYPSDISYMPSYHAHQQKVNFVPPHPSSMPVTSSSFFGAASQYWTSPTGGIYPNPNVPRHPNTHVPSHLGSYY
Outline: (§1)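 Binding signal is defined as a hexamer's read frequency for one factor over its frequency for the tag-only sample. To obtain reads, GST-fused human transcription factors were expressed in yeast, captured on glutathione beads, barcoded with DNA and pooled with that sample. Pools met 200 nmole of a 16-mer random double-stranded DNA library in Tris/NaCl/DTT/glycerol buffer for 30 min at room temperature before washing, 0.1% formaldehyde crosslinking, proximity ligation (BsaI/T4 ligase, 1 h, 37 °C), PCR and Illumina NextSeq500 sequencing.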

ELK1 = target: T2, ELK1 (Homo sapiens, UniProt P19419 1-428); conditions: protein: recombinant; tags: N-terminal GST; dsDNA, one strand shown
T2 sequence: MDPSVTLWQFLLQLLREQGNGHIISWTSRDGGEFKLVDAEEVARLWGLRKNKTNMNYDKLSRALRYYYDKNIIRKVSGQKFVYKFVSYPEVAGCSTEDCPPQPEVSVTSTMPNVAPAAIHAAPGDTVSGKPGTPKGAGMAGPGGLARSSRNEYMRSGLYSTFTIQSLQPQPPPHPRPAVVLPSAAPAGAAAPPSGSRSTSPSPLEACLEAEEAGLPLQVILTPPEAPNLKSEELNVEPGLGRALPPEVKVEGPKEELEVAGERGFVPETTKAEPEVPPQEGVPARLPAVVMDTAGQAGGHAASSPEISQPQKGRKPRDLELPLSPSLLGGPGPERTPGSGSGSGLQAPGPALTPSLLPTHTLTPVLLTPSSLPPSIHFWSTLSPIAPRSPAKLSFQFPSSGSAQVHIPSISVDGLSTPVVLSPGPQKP
Outline: as §1

GABPA = target: T3, GABPA (Homo sapiens, UniProt Q06546 1-454); conditions: protein: recombinant; tags: N-terminal GST; dsDNA, one strand shown
T3 sequence: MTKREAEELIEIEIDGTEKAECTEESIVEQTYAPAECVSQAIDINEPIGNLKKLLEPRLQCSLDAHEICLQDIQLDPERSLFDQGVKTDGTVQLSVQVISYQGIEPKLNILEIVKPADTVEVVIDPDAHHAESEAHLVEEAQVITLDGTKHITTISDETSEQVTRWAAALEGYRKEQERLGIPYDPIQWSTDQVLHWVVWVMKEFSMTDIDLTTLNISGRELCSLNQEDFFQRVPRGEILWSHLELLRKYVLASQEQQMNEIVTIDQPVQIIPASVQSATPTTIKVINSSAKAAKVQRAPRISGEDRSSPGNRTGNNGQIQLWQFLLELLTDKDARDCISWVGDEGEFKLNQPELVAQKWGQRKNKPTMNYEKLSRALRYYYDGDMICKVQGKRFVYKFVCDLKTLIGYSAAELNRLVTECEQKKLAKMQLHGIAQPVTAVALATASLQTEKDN
Outline: as §1

ERG = target: T4, ERG (Homo sapiens, UniProt P11308 1-479); conditions: protein: recombinant; tags: N-terminal GST; dsDNA, one strand shown
T4 sequence: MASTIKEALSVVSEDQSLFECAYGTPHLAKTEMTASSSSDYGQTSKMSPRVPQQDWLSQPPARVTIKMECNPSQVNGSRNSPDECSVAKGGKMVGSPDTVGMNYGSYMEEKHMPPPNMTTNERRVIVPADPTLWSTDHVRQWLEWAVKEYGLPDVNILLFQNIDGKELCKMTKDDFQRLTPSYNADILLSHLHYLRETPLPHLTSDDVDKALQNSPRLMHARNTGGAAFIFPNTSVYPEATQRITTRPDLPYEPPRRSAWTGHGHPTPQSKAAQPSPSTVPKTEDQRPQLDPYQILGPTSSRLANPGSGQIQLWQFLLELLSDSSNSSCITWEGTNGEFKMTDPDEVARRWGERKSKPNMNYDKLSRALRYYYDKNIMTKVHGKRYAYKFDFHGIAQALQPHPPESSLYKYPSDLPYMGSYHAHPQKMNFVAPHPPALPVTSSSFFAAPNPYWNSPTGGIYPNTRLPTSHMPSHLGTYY
Outline: as §1

ELF1 = ELF1 (Homo sapiens, UniProt P32519 1-619); conditions: protein: recombinant; tags: N-terminal GST; dsDNA, one strand shown
Sequence of ELF1 (P32519 whole entry): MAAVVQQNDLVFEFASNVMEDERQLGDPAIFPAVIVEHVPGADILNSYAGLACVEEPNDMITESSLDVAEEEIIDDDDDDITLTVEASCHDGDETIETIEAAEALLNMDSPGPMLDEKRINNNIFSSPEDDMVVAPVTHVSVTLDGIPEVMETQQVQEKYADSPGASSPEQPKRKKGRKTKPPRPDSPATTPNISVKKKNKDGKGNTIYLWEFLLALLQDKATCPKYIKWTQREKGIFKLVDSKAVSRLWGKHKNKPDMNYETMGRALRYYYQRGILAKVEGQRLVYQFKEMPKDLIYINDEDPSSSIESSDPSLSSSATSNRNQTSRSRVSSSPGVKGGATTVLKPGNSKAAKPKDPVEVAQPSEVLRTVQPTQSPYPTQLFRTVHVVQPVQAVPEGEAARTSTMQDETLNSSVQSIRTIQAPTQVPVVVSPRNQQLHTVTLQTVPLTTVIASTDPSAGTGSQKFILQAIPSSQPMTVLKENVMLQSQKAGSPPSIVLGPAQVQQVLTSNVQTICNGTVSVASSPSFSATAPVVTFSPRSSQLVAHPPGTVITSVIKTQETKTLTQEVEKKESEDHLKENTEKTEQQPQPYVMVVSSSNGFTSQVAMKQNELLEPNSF
Outline: as §1

EHF = target: T5, EHF (Homo sapiens, UniProt Q9NZC4 1-300); conditions: protein: recombinant; tags: N-terminal GST; dsDNA, one strand shown
T5 sequence: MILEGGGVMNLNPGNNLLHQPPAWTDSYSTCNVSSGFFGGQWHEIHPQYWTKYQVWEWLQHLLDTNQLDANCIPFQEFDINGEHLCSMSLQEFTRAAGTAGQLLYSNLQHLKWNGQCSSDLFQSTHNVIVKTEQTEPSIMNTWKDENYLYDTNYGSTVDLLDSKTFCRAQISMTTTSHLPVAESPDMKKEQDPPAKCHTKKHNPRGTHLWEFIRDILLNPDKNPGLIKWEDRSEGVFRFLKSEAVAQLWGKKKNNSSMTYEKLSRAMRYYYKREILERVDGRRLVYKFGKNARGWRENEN
Outline: as §1

SPI1 = SPI1 (Homo sapiens, UniProt P17947 1-270); conditions: protein: recombinant; tags: N-terminal GST; dsDNA, one strand shown
Outline: as §1

SPIB = SPIB (Homo sapiens, UniProt Q01892 1-262); conditions: protein: recombinant; tags: N-terminal GST; dsDNA, one strand shown
Sequence of SPIB (Q01892 whole entry): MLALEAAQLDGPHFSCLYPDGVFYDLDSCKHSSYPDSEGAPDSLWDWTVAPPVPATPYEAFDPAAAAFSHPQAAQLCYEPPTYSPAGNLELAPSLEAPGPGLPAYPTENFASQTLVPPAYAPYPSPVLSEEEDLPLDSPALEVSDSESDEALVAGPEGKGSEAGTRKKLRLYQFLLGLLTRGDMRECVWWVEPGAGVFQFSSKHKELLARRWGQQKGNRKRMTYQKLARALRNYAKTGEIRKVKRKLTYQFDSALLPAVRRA
Outline: as §1

ELK3 = target: T6, ELK3 (Homo sapiens, UniProt P41970 1-407); conditions: protein: recombinant; tags: N-terminal GST; dsDNA, one strand shown
T6 sequence: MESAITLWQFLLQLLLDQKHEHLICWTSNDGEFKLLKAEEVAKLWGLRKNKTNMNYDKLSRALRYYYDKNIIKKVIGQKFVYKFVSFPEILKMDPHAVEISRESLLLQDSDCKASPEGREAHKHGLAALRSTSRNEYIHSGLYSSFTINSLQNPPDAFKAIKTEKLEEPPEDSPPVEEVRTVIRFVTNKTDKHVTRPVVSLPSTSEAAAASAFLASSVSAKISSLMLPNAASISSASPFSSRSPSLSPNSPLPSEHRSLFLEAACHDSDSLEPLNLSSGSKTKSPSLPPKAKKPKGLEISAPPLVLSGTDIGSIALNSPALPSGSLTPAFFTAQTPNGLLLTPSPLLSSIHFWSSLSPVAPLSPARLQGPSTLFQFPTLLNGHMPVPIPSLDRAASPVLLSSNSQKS
Outline: as §1

FEV = target: T7, FEV (Homo sapiens, UniProt Q99581 1-238); conditions: protein: recombinant; tags: N-terminal GST; dsDNA, one strand shown
T7 sequence: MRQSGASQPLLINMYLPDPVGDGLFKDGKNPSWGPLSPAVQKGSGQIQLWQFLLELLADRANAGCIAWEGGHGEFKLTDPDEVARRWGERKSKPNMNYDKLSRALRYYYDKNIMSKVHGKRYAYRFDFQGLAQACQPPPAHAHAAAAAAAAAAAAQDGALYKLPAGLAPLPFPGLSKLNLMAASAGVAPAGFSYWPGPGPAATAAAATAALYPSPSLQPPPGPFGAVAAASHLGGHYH
Outline: as §1

ETV5 = ETV5 (Homo sapiens, UniProt P41161 1-510); conditions: protein: recombinant; tags: N-terminal GST; dsDNA, one strand shown
Sequence of ETV5 (P41161 whole entry): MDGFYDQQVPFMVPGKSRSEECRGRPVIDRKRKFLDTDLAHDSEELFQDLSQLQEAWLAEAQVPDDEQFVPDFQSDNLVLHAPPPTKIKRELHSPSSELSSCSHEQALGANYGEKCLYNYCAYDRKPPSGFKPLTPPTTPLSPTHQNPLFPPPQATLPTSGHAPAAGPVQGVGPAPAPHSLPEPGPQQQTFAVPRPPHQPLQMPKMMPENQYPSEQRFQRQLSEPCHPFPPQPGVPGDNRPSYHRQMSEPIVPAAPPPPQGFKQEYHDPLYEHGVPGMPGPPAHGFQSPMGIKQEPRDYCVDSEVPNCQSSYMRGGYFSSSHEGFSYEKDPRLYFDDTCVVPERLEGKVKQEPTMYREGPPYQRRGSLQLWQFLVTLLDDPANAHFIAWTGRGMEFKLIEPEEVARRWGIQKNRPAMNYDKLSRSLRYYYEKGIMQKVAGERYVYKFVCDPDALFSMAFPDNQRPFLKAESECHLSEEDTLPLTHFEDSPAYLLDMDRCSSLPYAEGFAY
Outline: as §1

HSF1 = HSF1 (Homo sapiens, UniProt Q00613 1-529); conditions: protein: recombinant; tags: N-terminal GST; chain copies: 3; dsDNA, one strand shown
Sequence of HSF1 (Q00613 whole entry): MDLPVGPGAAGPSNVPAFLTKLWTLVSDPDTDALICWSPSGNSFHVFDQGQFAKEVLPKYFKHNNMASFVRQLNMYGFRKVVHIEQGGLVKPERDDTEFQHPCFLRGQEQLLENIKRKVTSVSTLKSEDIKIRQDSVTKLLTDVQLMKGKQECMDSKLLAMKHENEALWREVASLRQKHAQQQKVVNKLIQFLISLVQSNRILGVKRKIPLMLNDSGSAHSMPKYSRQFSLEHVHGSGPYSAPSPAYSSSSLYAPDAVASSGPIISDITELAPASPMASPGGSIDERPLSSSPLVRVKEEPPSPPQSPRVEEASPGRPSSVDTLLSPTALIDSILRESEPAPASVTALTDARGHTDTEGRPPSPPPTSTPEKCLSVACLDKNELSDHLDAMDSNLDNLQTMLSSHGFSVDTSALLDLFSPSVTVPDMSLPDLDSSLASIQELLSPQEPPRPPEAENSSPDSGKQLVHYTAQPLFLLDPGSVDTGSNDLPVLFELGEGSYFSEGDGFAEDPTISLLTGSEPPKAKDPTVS
Outline: as §1

SPIC = target: T8, SPIC (Homo sapiens, UniProt Q8N5J4 1-248); conditions: protein: recombinant; tags: N-terminal GST; dsDNA, one strand shown
T8 sequence: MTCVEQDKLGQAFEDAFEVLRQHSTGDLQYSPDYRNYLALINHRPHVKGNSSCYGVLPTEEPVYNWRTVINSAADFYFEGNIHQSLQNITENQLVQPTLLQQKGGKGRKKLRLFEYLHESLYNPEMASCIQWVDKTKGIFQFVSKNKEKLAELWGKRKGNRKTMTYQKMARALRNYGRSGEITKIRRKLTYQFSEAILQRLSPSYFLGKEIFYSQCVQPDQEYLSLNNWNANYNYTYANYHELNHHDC
Outline: as §1

ELF4 = ELF4 (Homo sapiens, UniProt Q99607 1-663); conditions: protein: recombinant; tags: N-terminal GST; dsDNA, one strand shown
Sequence of ELF4 (Q99607 whole entry): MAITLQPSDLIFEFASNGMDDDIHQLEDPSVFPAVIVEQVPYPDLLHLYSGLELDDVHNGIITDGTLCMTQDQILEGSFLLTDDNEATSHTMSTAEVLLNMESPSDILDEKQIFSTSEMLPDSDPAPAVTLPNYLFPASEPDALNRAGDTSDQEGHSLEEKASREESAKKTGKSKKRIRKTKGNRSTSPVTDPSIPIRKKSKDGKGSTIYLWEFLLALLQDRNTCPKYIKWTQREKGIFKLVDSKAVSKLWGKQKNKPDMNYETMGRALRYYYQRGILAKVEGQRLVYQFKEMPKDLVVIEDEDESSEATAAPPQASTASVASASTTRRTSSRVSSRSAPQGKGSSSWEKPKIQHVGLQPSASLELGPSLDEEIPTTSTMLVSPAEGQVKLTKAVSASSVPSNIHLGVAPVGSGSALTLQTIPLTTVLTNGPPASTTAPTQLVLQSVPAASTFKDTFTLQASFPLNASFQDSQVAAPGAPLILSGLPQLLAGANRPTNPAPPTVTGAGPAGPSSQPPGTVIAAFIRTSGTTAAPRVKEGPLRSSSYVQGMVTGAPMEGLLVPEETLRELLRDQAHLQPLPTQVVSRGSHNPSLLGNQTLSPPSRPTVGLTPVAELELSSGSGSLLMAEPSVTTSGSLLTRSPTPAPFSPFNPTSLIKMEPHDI
Outline: as §1

ELK4 = target: T9, ELK4 (Homo sapiens, UniProt P28324-2 1-405); conditions: protein: recombinant; tags: N-terminal GST; dsDNA, one strand shown
T9 sequence: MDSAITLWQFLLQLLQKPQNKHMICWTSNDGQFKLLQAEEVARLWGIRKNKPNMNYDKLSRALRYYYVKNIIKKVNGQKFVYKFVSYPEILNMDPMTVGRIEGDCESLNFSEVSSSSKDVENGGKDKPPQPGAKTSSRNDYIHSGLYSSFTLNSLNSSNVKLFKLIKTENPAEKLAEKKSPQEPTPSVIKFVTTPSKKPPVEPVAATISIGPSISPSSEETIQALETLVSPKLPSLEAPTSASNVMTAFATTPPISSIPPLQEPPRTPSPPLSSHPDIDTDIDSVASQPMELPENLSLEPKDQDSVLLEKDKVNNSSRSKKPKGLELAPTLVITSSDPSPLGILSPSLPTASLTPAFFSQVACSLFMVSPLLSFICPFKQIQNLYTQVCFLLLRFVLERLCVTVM
Outline: as §1

ETV2 = target: T10, ETV2 (Homo sapiens, UniProt O00321 1-342); conditions: protein: recombinant; tags: N-terminal GST; dsDNA, one strand shown
T10 sequence: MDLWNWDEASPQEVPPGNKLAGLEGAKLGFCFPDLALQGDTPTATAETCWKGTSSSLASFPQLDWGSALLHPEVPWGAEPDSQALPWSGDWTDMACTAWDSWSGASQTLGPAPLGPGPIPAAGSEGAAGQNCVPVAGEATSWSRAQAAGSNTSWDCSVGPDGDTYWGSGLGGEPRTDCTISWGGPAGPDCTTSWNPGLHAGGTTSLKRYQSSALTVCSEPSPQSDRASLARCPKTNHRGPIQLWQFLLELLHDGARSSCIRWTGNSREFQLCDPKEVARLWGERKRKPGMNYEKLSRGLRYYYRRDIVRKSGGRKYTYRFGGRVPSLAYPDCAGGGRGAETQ
Outline: as §1

ELF3 = target: T11, ELF3 (Homo sapiens, UniProt P78545 1-371); conditions: protein: recombinant; tags: N-terminal GST; dsDNA, one strand shown
T11 sequence: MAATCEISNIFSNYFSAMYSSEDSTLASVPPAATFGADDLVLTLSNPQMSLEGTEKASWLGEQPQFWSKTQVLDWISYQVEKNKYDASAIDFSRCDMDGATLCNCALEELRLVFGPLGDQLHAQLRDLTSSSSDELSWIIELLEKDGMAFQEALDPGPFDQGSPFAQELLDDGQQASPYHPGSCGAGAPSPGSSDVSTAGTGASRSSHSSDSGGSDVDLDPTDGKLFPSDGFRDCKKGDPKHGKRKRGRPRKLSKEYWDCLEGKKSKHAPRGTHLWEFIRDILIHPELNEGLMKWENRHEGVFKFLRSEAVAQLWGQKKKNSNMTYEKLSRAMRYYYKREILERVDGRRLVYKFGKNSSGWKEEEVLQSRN
Outline: as §1

CRX = CRX (Homo sapiens, UniProt O43186 1-299); conditions: protein: recombinant; tags: N-terminal GST; dsDNA, one strand shown
Sequence of CRX (O43186 whole entry): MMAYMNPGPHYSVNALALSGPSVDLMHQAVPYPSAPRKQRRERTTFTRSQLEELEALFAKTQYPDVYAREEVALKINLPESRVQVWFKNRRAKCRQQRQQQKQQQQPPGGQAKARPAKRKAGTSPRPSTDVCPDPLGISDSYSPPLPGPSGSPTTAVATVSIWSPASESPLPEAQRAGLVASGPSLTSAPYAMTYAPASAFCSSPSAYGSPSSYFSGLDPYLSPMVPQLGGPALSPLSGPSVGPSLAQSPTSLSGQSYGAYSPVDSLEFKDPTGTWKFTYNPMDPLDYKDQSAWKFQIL
Outline: as §1

ETV1 = ETV1 (Homo sapiens, UniProt P50549 1-477); conditions: protein: recombinant; tags: N-terminal GST; dsDNA, one strand shown
Sequence of ETV1 (P50549 whole entry): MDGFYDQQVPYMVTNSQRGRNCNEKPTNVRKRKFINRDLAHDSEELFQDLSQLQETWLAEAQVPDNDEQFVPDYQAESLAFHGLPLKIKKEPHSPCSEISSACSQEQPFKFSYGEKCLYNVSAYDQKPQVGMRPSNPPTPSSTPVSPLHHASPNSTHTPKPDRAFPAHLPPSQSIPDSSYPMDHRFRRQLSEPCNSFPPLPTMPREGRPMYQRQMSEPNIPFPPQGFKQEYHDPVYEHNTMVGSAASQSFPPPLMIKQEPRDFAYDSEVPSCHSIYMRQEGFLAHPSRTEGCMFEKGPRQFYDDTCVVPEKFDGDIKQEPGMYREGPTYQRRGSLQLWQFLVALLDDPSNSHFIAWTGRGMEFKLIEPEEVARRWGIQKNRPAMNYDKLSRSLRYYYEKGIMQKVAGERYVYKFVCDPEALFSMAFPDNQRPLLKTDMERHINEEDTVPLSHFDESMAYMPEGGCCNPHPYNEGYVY
Outline: as §1

For TACACT, the binding signal (FLI1) was 1.41 fold enrichment (6-mer frequency, TF over GST control), the binding signal (ELK1) was 1.57 fold enrichment (6-mer frequency, TF over GST control) and the binding signal (GABPA) was 1.51 fold enrichment (6-mer frequency, TF over GST control). The binding signal (ERG) was 1.58 fold enrichment (6-mer frequency, TF over GST control), the binding signal (ELF1) was 1.5 fold enrichment (6-mer frequency, TF over GST control) and the binding signal (EHF) was 1.62 fold enrichment (6-mer frequency, TF over GST control). The binding signal (SPI1) was 1.54 fold enrichment (6-mer frequency, TF over GST control), the binding signal (SPIB) was 1.5 fold enrichment (6-mer frequency, TF over GST control) and the binding signal (ELK3) was 1.51 fold enrichment (6-mer frequency, TF over GST control). For the same sequence, the binding signal (FEV) was 1.5 fold enrichment (6-mer frequency, TF over GST control), the binding signal (ETV5) was 1.5 fold enrichment (6-mer frequency, TF over GST control) and the binding signal (HSF1) was 1.31 fold enrichment (6-mer frequency, TF over GST control). For the same sequence, the binding signal (SPIC) was 1.58 fold enrichment (6-mer frequency, TF over GST control), the binding signal (ELF4) was 1.42 fold enrichment (6-mer frequency, TF over GST control) and the binding signal (ELK4) was 1.53 fold enrichment (6-mer frequency, TF over GST control). For the same sequence, the binding signal (ETV2) was 1.46 fold enrichment (6-mer frequency, TF over GST control), the binding signal (ELF3) was 1.36 fold enrichment (6-mer frequency, TF over GST control) and the binding signal (CRX) was 1.35 fold enrichment (6-mer frequency, TF over GST control). The binding signal (ETV1) was 1.59 fold enrichment (6-mer frequency, TF over GST control).
